The source of these data is PubChem BioAssay (NCI).

About 83,000 compounds went through this panel and 20% of them were active in at least one assay; those are over-represented in the sample as a whole.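 Testing used 96-well plates and a 48-hour single-concentration exposure. Example: -40 means 40% of the starting cells died.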 Activity calls are given as the source filed them.

This experiment has as its system KM12 colon. The experiment in a line: NCI-60 one-dose screen, 48 h (100 = growth as untreated, 0 = no growth, -100 = all killed). The note with it: 10 µM unless noted. The method, then:
Growth inhibition of the KM12 human tumor cell line is measured as a screen for anti-cancer activity. Cells are grown in 96 well plates and exposed to the test compound for 48 hours. Compounds are tested at a single concentration, which is 10^-5 M for most compounds. The reported endpoint is percent growth (GI% or GIPRCNT), where numbers from 0 - 100% represent growth inhibition, and numbers from -100% - 0 represent cell death. For example, a value of 40 represents 60% growth inhibition. A value of 0 means no net growth occurred over the course of the experiment. A value of -40 indicates 40% of cells at the beginning of the experiment died by the end of the experiment. A value of -100 means all cells are dead at the end of the experiment.
NCI-60 Human Tumor Cell Lines Screen was performed using the standard one-dose NCI protocol, which is described in more detail at https://dtp.cancer.gov/discovery_development/nci-60/default.htm.
Compounds with GIPRCNT values below 10 were considered active. Activity score was based on GIPRCNT using the following formula: […]
Score is 0 for GIPRCNT values of 100 or above, 50 for GIPRCNT values of 0, and 100 for GIPRCNT values of -100.
With `CC(=O)Nc1ccc(-n2c(O)c(/C=N/NC(=O)Cc3ccccc3Nc3c(Cl)cccc3Cl)sc2=S)cc1`, the growth was 105% (inactive).

For `NC(=NCCCOc1ccc(Cl)cc1)Nc1ccc(C(F)(F)F)cc1`, the growth is 25.2% (inactive).

On to `Cc1cc(NS(=O)(=O)c2ccc(-c3cnc(C4CC4)o3)cc2)ccc1Cl`, for which the growth is 27% (inactive).

As to `COc1ccc(S(=O)(=O)N2CC3(COC3)C2)cc1NC(=O)c1[nH]c(C)c2c1CCCCC2=O`, the growth is 54.6% (inactive).

For the compound `CC1=C[C@H]2c3c(c(O)c(O)c4oc5ccccc5c(=O)c34)[C@H](c3cc(O)c(O)c4oc5ccccc5c(=O)c34)[C@H]2C(C)(C)C1`, the growth is -1.27% (active).

For `CCCCN1CCCn2c1nc1c2c(=O)n(CCC)c(=O)n1CCC`, the growth is 100% (inactive).

For the compound `C=CCSSc1ncnc2c1ncn2C1OC(CO)C(O)C1O` (stereo not given), the growth is 37.1% (inactive).

Consider `COc1ccc(CCNc2nc3c(c(=O)n(Cc4ccc(Br)cc4)c(=O)n3C)n2C)cc1OC`, for which the growth was 100% (inactive).

Turning to `NS(=O)(=O)c1ccc(CN=C2NC(=O)S/C2=C\c2ccc(Br)cc2)cc1`, the growth is 109% (inactive).

Turning to `COc1ccc(C2C(C#N)=C(N)Oc3n[nH]c(-c4cccs4)c32)cc1I` (stereo not given), the growth is 86.2% (inactive).

For `O=C(COc1ccc(/C=C2\COc3ccccc3C2=O)cc1)Nc1nccs1`, the growth was 43.3% (inactive).

Take `NC(=O)c1cc(Cl)ccc1NC(=O)/C=C/c1ccccc1`: the growth was 9.48% (active).

`COc1cc2c(cc1-c1c(C)noc1C)ncc1nc(-c3ccccn3)n([C@H](C)COC(F)F)c12`: the growth was 47.4% (inactive).

As for `O=C(COc1cccc(/C=C2\COc3ccc(Cl)cc3C2=O)c1)c1ccc(Cl)cc1`, the growth is 77.1% (inactive).

With `COc1cc(C(=O)Oc2ccccc2OC(=O)c2cc(OC)c(OC)c(OC)c2)cc(OC)c1OC`, the growth is 90.8% (inactive).

Take `CC(C)c1c(C(=O)c2ccccc2)c(-c2ccccc2)c(-c2ccc(F)cc2)n1CC[C@@H](O)C[C@@H](O)CC(=O)O`: the growth was 91% (inactive).

As to `CC(C)(CCCN=C(N)Nc1ccc(Cl)cc1)c1ccc(F)cc1`, the growth is 57.5% (inactive).

In the case of `COc1ccc(Nc2cc(C)nc(N3CCN(c4ccnc5cc(Cl)ccc45)CC3)n2)cc1`, the growth is 23.1% (inactive).

Consider `CN(C)c1ccc(N=Nc2ccc(Br)cn2)c(O)c1`, for which the growth is 26.7% (inactive).

As for `Cc1cc(N[C@@H]2CCC[C@H](Nc3ccnc4cc(Cl)ccc34)C2)nc(N2CCCCCC2)n1`, the growth is -39% (active).

`O=c1c2c3c(sc2nc(N/N=C/c2cn(-c4ccccc4)nc2-c2ccc(Cl)cc2)n1Cc1ccccc1)CCCC3`: the growth is 103% (inactive).

On to `OCCNc1nccc(N2CCN(c3ccnc4cc(Cl)ccc34)CC2)n1`, for which the growth is 60.8% (inactive).

Regarding `Cc1cc(C)nc(SC2=C(Nc3cccc(Cl)c3C)C(=O)N(Cc3ccccc3)C2=O)n1`, the growth is 53.2% [30 µM] (inactive).

As to `CCN(CC)c1ccc(-c2cc(-c3cc(OC)c(OC)c(OC)c3)nc(N3CCOCC3)c2C#N)cc1`, the growth is 27.1% (inactive).

Regarding `CN1CCN(Cc2ccc(NC(=O)c3cncc(C#Cc4cncn5ccnc45)c3)cc2C(F)(F)F)CC1`, the growth was 19.7% (inactive).

With `COc1cc(-c2nn(-c3ccc(C)cc3)cc2C(=O)O)ccc1O`, the growth was 64.7% (inactive).

On to `COc1cc(/C=C/C(=O)c2c(C)oc3nc[nH]c(=O)c23)cc(OC)c1OC`, for which the growth is 96.9% (inactive).

In the case of `CC(C)C1=C[C@@]23CC[C@@H]4[C@](C)(CCC[C@@]4(C)C(=O)N4CCCNCC4)[C@H]2C[C@@H]1[C@H]1C(=O)CCC(=O)[C@H]13`, the growth is 101% (inactive).

With `O=C(/C=C/c1cccc([N+](=O)[O-])c1)c1ccc(O)c(CN2CCN(c3cc4c(cc3F)c(=O)c(C(=O)O)cn4C3CC3)CC2)c1`, the growth is -12.2% (active).

`Cc1cc(N2CCCC2)nc(NC2CCCC(Nc3ccnc4cc(Cl)ccc34)C2)n1` (stereo not given): the growth is -62.4% (active).

Regarding `CC1=CC(=NN=c2cc(C)n([O-])c(C)c2)C=C(C)[N+]1=O`, the growth is 95.3% (inactive).

Consider `COc1nc2c(c(=O)n1C)CN(Cc1ccccc1)C=N2`, for which the growth was 98.9% (inactive).

For `COc1cc2c(cc1-c1c(C)noc1C)ncc1nc(C3CCOCC3)n([C@H](C)COC(F)F)c12`, the growth was 47% (inactive).

In the case of `NC1=C(Cl)C(=O)c2ccc(S(N)(=O)=O)cc2C1=O`, the growth was -72.1% (active).

Turning to `CSc1nc(-c2cccc(NC(=O)CCl)c2)c(C#N)c(=O)n1C`, the growth is 98.5% (inactive).

Regarding `C/C1=C\CC[C@@]2(C)O[C@H]2[C@H]2OC(=O)C(CN3CCN(CC4C(=O)O[C@H]5[C@H]4CC/C(C)=C/CC[C@@]4(C)O[C@@H]54)CC3)[C@@H]2CC1` (stereo not given in full), the growth is 98.5% (inactive).

Regarding `COc1ccc(C(=O)c2sc3nc4c(c(-c5cccnc5)c3c2N)CCCC4)cc1OC`, the growth is 76.3% (inactive).

`COc1cc2c(cc1O)CC[C@@H]1[C@@H]2CC[C@]2(C)[C@@H](OCCCN(C)C)CC[C@@H]12`: the growth was -48.5% (active).

For the compound `COc1cc2c(cc1-c1c(C)noc1C)ncc1nc(C3CCCC3)n([C@H](C)COC(F)F)c12`, the growth was 45.8% (inactive).

As for `O=C(O)COc1ccc(Cl)cc1C1CCCCC1`, the growth is 103% (inactive).
